Screen size: about 330,000 compounds; about 1,900 (0.58%) were called active. About 4% were inconclusive and are not listed. These entries were drawn from the full list. Entries with a potency or affinity are not part of this list. Unmarked numbers belong to inactive results. Rule as the data show it: inconclusive = inhibition above about 70% without an active follow-up result; inactive = below that.

This test in a line: M. tuberculosis growth inhibition, HTS (AID 449762).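 Also: bacterial growth assessed after seven days of incubation.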 As to conditions: M. tuberculosis H37Rv growth inhibition, 7H9 media; at 25 µM; active compounds read high.
The inhibition is the relative decrease from the control value, in per cent. Turning to `O=C(Nc1ccncc1)c1ccc(Cl)c(Cl)c1`, the inhibition is 4.84%. The value for `O=C(Nc1ccc(Cl)c(Cl)c1)c1ccc(Cl)c(Cl)c1` was 1.7%; that for `CC(=O)Nc1ccc2nc3ccccc3nc2c1` was -9.66%.

With `O=C(Nc1ccc2nc3ccccc3nc2c1)c1ccccc1`, the inhibition was -0.69%. Regarding `COc1ccc(C)cc1NC(=O)CN1CCCC1c1ccc2c(c1)OCCCO2` (centres undefined), the inhibition was 5.61%. The value for `COc1ccc(NC(=O)CCCCCN2C(=O)c3ccccc3C2=O)c(OC)c1` was -6.73%; that for `C/C(=N\Nc1cccc(Cl)c1)c1ccc(-n2ccnc2)cc1` was 0.99%. As for `C/C(=N\Nc1ccccc1Cl)c1ccc(-n2ccnc2)cc1`, the inhibition was 58.6%. In the case of `COc1cccc(-c2cc(C(F)(F)F)c(C#N)c(=O)[nH]2)c1`, the inhibition is -9.57%. For the compound `Cc1csc(=Nc2ccccc2)n1Cc1ccco1`, the inhibition was 11.3%. On to `N#Cc1c(NC(=O)CSc2nnnn2C2CCCCC2)sc2c1CCCC2`, for which the inhibition was -13.1%. With `Cn1nnnc1SCC(=O)Nc1nc2c(s1)CCCC2`, the inhibition was 2.88%. For `Cc1ccc(N(CC(=O)NCc2ccco2)C(=O)CCC(=O)Nc2nccs2)c(C)c1` the value was 1.4%.

For the compound `Cc1cc(N2CCC(C(=O)N3CCN(c4cccc(C)c4C)CC3)CC2)n2ncnc2n1`, the inhibition was -0.67%. For `COc1ccc(/C=C/C(=O)c2ccc(OC)cc2OC)cc1` the value was 58.4%.

Consider `COc1ccc2cc(C(=O)/C=C/c3cc(OC)c(O)c(OC)c3)ccc2c1`, for which the inhibition is 36.1%. Regarding `CC(=O)c1cccc(N2C(=NC(=O)CCc3ccccc3)SC3CS(=O)(=O)CC32)c1` (centres undefined), the inhibition was 1.65%. Regarding `Cc1ccc(S(=O)(=O)NNC(=O)CCC(=O)Nc2ccc(C)cc2C)cc1`, the inhibition was 5.58%. As to `COc1cc(SC)ccc1C(=O)OCC(=O)NC1CCCCC1`, the inhibition is -4.21%. `CCCCCCC1CC(CC(=O)Nc2ccc([N+](=O)[O-])cc2)C(=O)O1` (centres undefined): the inhibition is 5.26%.

Turning to `CCCCCC1CC(CC(=O)Nc2ccc([N+](=O)[O-])cc2)C(=O)O1` (centres undefined), the inhibition was 68.8%.

Consider `O=C(CCNS(=O)(=O)c1ccc(F)c(Cl)c1)NCc1ccccc1F`, for which the inhibition is -9.24%. In the case of `O=C(COC(=O)Cc1ccsc1)NCc1ccc(Cl)cc1`, the inhibition was 8.12%.

On to `Cc1cc(C)c(C(=O)CC(=O)c2ccccc2Cl)c(O)c1`, for which the inhibition was 6.33%. Take `Cc1cccc(C(=O)CC(=O)c2cc(Cl)ccc2O)c1`: the inhibition was 0.28%. Consider `Cc1ccc(-c2nnc(SCC(=O)N/N=C/c3c(C)nn(-c4ccccc4)c3C)n2-c2ccc(C)cc2)cc1`, for which the inhibition was 5.96%. Regarding `COc1ccc(CCN(C)CC(O)COC(c2ccc(F)cc2)c2ccc(F)cc2)cc1OC` (centres undefined), the inhibition was 6.55%. For the compound `CCCN1CCN(CC(O)COC(c2ccc(OC)cc2)c2ccc(OC)cc2)CC1` (centres undefined), the inhibition was 6.36%.

Regarding `O=C(NN1CC(C(=O)OCc2ccc(Cl)cc2Cl)CC1=O)c1ccccc1` (centres undefined), the inhibition is -12%.

On to `O=C(c1ccc(C(=O)N2CCN(c3ccccc3F)CC2)nc1)N1CCN(c2ccccc2F)CC1`, for which the inhibition is -7.27%. Take `CC1(OC(=O)c2cccs2)C(=O)C=C2C=C(c3ccsc3)OC=C2C1=O` (centres undefined): the inhibition is -0.64%. For `O=C(Nc1ccc(Cn2ccnc2)cc1)c1cccc(C(F)(F)F)c1`, the inhibition is 7.08%. For `O=C(CSC1CCCCC1)Nc1nccs1` the value was -8.08%; for `CC(C)C(=O)Nc1ncc(Cc2ccccc2Cl)s1`, -0.61%. As for `O=C(Nc1ncc(Cc2ccccc2Cl)s1)c1ccc([N+](=O)[O-])cc1`, the inhibition is 10.6%. For `COc1ccc(C(=O)OCC(=O)Nc2c(C)cccc2C)cc1`, the inhibition is 0.88%. Turning to `CC1CCCC(NC(=O)CSC2=Nc3ccccc3C3CC=NN23)C1C` (centres undefined), the inhibition is 11.7%. As for `Cc1cc(C)n(-c2nc(NCCO)c3c4c(sc3n2)CCCC4)n1`, the inhibition was 10.4%. `Cc1cc(C)n(-c2nc(NCCCN(C)C)c3c4c(sc3n2)CCCC4)n1`: the inhibition is 9.07%.

Take `CN1CCN(/N=C/c2ccc(Br)cc2)CC1`: the inhibition is 2.12%. Consider `O=C(NN=Cc1cccc([N+](=O)[O-])c1)c1cc(-c2cccnc2)nc2ccccc12`, for which the inhibition is 5.59%. As for `CC1=CC(=O)C(C(C)C)=C/C1=N/OC(=O)c1cccc([N+](=O)[O-])c1`, the inhibition was -5.41%. The value for `CC1=CC(=O)C(C(C)C)=CC1=NC(=O)c1ccc(C)cc1` was 3.21%; that for `CCCOc1ccc(-c2csc3ncn(Cc4ccc(C(=O)O)cc4)c(=O)c23)cc1` was 11.8%; that for `CC1CCc2nc(/C(C#N)=C/c3ccncc3)sc2C1` (centres undefined) was 17.6%. `COc1cc(/C=C(\C#N)c2nc3c(s2)CCCC3)ccc1O`: the inhibition was 67.9%.

Regarding `O=C(NCCC(=O)N1CCN(c2ccccn2)CC1)c1ccc(Cl)cc1`, the inhibition was 9.44%.

As for `CC1(C)Cc2c(cnn2-c2ccccc2)C(=O)/C1=N\NC(=O)c1ccccc1`, the inhibition was 6.2%.

Take `CC1(C)Cc2c(cnn2-c2ccccc2)C(=O)/C1=N\NC(=O)c1ccccc1O`: the inhibition was 0.99%. Regarding `COc1cccc(C2CC(c3ccc(Br)cc3)=NN2C(=O)c2ccncc2)c1OC` (centres undefined), the inhibition was 10.4%. For `C=C1CCC[C@]2(C)C[C@H]3OC(=O)C(CNC(C)CC)[C@H]3CC12` (some centres undefined), the inhibition is 7.33%.

Consider `C=C1CCC[C@]2(C)C[C@H]3OC(=O)C(CNCC(C)C)[C@H]3CC12` (some centres undefined), for which the inhibition is -0.86%. As for `CN(C)C(=O)c1ccc(Cl)cc1[N+](=O)[O-]`, the inhibition was -3.01%. As for `COc1ccc(S(=O)(=O)N(C)C[C@H]2Oc3c(NC(=O)NC(C)C)cccc3C(=O)N([C@H](C)CO)C[C@@H]2C)cc1`, the inhibition is -6.16%.

As to `c1ccc(-c2csc3ncnc(NCCCN4CCOCC4)c23)cc1`, the inhibition was 0.1%. The value for `O=c1c2ccccc2nc2c3ccccc3c(NCCN3CCOCC3)nn12` was 7.65%. The value for `COc1cccc(CNS(=O)(=O)c2c(C(=O)N3CCCC3)c(C)n(C)c2C)c1` was 3.63%; that for `COc1ccc(N2CC(C)Cn3c2nc2c3c(=O)[nH]c(=O)n2C)cc1` (centres undefined) was -7.69%; that for `NC(=O)c1c(NC(=O)CSc2nnc(Cc3ccccc3)n2Cc2ccco2)sc2c1CCC2` was 55.7%.

The record behind these values is PubChem BioAssay AID449762 (Southern Research Specialized Biocontainment Screening …, 2010).
